The supplement of paper PMC10849652
Targets with a hit are over-represented here; the source holds about 7,900 in all. About 0.6% of all pairs of compound and target were hits.

The targets below were run with CCn1c(C(=O)N(C2CC2)C2CC2)cc2c3c(ncn3C)c(Nc3cc(C)n(C)n3)nc21 (assay: log2 fold change, soluble protein after heating vs DMSO (PISA); higher = thermal stabilisation; K562 cells, 10 uM, 30 min; active = over 0.2 and 3.5 SD of the protein, either way, in both replicates (recomputed)).
In short: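 K562 cells at 2×10^6 cells/mL were treated for 30 min with 10 μM compound, and aliquots were heated for 3 min over 48°C-58°C before pooling. Extraction used PBS with 0.5% NP-40 at 4°C, and soluble protein was the supernatant after 21,000xg for 90 min, measured by TMTpro 16plex LC-MS/MS with channel sums equalised. Thermal stability values, relative to control samples and from duplicates, are log2 fold changes.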

UniProt P17544, sequence (P17544 whole entry, looked up): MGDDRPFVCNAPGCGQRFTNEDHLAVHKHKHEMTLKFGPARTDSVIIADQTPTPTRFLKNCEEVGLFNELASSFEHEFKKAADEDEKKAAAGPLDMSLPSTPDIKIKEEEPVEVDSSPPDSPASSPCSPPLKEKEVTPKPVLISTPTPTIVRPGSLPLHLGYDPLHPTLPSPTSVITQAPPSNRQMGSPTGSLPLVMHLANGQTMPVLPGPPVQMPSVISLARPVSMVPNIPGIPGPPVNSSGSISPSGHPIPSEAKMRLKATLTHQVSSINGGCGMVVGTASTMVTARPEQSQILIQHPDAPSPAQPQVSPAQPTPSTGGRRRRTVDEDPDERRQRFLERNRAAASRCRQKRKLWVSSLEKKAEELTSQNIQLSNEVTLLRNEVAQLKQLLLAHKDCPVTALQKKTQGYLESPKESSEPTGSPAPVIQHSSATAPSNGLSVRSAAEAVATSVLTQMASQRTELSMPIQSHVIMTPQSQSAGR
UniProt Q4L235, sequence (Q4L235 whole entry, looked up): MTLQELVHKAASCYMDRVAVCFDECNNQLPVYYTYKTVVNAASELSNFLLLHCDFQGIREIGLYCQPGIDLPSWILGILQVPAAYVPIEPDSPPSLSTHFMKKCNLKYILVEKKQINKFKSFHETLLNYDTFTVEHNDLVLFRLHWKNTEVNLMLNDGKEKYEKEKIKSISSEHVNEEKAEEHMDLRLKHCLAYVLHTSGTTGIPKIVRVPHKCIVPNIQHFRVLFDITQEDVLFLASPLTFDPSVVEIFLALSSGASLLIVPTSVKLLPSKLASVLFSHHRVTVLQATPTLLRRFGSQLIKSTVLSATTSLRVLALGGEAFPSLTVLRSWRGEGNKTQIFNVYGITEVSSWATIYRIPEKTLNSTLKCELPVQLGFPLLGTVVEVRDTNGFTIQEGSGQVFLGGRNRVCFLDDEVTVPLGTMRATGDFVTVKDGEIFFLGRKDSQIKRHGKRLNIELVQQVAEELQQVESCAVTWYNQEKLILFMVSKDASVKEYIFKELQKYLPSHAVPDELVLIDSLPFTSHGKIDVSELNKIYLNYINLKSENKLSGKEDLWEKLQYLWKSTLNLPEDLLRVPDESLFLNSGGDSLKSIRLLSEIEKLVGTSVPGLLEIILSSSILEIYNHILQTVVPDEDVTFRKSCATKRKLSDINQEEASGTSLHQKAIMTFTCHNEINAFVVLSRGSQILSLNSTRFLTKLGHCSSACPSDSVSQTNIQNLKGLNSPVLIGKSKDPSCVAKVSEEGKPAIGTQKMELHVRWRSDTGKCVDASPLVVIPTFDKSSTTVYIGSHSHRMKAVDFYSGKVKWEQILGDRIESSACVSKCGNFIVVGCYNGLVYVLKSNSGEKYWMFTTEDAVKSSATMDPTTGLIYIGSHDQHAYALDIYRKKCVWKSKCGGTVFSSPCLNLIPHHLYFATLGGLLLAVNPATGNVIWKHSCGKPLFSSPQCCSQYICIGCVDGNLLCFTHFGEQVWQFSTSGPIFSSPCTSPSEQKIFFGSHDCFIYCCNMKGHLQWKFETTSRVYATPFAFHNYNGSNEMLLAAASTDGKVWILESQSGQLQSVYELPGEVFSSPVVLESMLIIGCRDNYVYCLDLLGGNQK
UniProt Q8N6H7, sequence (Q8N6H7 whole entry, looked up): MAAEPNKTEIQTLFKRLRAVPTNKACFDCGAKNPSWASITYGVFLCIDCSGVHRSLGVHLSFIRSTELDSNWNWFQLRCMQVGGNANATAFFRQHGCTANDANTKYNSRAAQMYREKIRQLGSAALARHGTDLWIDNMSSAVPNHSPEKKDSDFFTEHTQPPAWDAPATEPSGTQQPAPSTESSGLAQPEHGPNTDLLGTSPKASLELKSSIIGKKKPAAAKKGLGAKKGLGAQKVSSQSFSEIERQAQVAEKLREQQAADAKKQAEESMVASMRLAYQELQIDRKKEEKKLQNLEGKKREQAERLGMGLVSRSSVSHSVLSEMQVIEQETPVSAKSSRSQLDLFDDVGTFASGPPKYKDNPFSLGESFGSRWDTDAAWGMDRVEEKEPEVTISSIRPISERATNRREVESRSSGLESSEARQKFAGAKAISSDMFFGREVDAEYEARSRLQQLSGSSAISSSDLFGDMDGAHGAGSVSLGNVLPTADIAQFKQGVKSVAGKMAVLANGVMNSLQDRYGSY
UniProt Q9BUT1, sequence (Q9BUT1 whole entry, looked up): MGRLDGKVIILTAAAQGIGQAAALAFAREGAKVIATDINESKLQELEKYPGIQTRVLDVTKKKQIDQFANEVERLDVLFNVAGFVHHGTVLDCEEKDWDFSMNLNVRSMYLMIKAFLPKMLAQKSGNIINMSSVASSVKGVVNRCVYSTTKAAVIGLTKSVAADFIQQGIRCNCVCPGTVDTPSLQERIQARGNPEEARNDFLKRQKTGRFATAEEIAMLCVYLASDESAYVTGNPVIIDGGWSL
UniProt Q9HC16, sequence (Q9HC16 whole entry, looked up): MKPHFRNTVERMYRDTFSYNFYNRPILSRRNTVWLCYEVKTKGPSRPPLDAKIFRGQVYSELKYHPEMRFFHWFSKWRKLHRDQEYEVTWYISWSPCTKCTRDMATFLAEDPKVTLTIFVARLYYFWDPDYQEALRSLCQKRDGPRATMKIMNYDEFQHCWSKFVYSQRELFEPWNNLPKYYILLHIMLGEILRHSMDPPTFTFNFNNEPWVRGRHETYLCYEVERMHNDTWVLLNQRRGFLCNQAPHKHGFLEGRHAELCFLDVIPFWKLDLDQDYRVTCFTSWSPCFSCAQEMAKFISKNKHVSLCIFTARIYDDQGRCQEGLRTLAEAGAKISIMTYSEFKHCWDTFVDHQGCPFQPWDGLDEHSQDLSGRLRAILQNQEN
UniProt Q13895, sequence (Q13895 whole entry, looked up): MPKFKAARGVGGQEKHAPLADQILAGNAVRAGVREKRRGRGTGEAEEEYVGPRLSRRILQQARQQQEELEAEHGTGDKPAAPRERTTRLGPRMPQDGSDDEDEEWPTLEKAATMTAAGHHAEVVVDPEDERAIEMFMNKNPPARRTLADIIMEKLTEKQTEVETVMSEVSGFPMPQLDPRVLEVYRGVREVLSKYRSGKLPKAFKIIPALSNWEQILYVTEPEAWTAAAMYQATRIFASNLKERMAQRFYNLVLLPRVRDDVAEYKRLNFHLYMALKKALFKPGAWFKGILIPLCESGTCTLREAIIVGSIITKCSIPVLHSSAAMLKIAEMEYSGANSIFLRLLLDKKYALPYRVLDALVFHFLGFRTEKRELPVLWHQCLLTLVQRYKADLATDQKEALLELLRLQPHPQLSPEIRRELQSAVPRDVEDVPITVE
UniProt P17707, sequence (P17707 whole entry, looked up): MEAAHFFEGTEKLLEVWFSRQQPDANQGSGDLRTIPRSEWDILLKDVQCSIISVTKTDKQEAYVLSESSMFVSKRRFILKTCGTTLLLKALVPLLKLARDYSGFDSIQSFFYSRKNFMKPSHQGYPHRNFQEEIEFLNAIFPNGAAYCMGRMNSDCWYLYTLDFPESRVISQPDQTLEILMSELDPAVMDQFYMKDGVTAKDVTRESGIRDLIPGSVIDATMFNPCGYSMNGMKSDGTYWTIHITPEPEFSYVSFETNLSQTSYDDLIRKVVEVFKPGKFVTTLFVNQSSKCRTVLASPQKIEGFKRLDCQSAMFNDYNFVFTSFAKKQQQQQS
UniProt P54922, sequence (P54922 whole entry, looked up): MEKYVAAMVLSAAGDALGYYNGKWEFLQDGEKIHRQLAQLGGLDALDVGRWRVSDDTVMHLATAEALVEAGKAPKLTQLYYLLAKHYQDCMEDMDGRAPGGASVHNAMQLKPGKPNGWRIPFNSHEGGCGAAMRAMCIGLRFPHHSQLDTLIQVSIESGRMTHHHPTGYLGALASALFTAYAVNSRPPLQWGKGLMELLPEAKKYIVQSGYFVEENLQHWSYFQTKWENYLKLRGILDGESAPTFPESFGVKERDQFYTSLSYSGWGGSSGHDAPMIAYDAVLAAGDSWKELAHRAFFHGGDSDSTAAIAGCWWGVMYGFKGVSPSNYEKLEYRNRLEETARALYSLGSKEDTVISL
UniProt Q8N5I2, sequence (Q8N5I2 whole entry, looked up): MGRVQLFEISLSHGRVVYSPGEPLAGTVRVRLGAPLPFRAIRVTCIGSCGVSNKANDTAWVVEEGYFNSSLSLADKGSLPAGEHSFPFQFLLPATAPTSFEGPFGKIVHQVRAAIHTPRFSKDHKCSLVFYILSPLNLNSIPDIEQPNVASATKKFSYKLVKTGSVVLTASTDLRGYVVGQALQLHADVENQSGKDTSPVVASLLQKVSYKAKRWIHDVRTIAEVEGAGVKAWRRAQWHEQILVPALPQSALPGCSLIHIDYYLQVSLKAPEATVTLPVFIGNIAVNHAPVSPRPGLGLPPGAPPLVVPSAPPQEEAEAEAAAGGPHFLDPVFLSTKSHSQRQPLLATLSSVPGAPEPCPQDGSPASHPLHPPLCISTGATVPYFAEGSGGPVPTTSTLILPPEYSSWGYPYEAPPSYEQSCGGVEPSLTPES
UniProt Q8WV93, sequence (Q8WV93 whole entry, looked up): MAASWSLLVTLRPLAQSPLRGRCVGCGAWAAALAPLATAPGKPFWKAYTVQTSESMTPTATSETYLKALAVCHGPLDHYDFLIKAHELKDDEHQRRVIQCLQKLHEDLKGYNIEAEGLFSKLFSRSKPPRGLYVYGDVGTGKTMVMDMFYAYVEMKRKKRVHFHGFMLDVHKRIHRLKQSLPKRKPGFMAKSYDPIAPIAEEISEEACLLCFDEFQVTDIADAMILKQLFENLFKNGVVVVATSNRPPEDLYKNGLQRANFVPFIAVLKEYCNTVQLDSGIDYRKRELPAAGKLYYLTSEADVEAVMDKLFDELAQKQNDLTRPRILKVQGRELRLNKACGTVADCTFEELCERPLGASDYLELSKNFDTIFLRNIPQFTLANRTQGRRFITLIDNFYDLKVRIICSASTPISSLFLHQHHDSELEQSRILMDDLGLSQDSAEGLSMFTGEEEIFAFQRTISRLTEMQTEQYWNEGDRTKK

log2 fold change, inactive:
ABHD17A isoform 2 (UniProt Q96GS6) -0.058
AASDH (UniProt Q4L235) -0.018
ARFGAP2 (UniProt Q8N6H7) -0.037
ACTBL2 (UniProt Q562R1) 0.05
AMD1 (UniProt P17707) -0.073
BRD4 (UniProt O60885) -0.016
ADPRH (UniProt P54922) -0.067
BDH2 (UniProt Q9BUT1) 0
ANXA5 (UniProt P08758) 0.002
BTBD6 (UniProt Q96KE9) -0.163
BYSL (UniProt Q13895) -0.077
ARRDC1 (UniProt Q8N5I2) 0.09
BRIP1 (UniProt Q9BX63) -0.16
ADAM15 (UniProt Q13444) -0.177
ABCA3 (UniProt Q99758) -0.035
AFG1L (UniProt Q8WV93) 0.017
BRD8 isoform 2 (UniProt Q9H0E9) -0.045
ASS1 (UniProt P00966) -0.024
APOBEC3G (UniProt Q9HC16) 0.006
ATF7 isoform 6 (UniProt P17544) 0.007
AIFM2 (UniProt Q9BRQ8) -0.025
ASB6 (UniProt Q9NWX5) -0.016
APAF1 (UniProt O14727) -0.231
